Source: PubChem BioAssay (National Center for Advancing Translational Sciences (NCATS))
An excerpt weighted towards active compounds, which were near 19% of everything screened.
TDP1 cell CPT – growth inhibition of DT40 Tdp1-/-;hTDP1 cells with camptothecin (screen for TDP1 inhibitors); AID 686979; chicken DT40 Tdp1-/-;hTDP1 cells + 20 nM CPT, ATP luminescence, 48 h; 420,000 compounds, 12% hits; Potency, µM (top dose mostly 46.2 µM), most hits filed as inhibitors; further: nearly all actives have a fitted effect of over 55% in size
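Chicken DT40 Tdp1-/- cells complemented with human TDP1, 400 cells/well, exposed to compounds plus 20 nM camptothecin for at least 48 h at 37 C; viability read as ATP content by CellTiter-Glo luminescence.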
IL-1B inflam inh – blocks inflammasome-driven IL-1 beta release | 360,000 compounds, 4.7% hits | AID 743279 | THP-1 LPS/ATP IL-1B secretion, AlphaLISA, 16 h; active compounds read low | activity change, % at 57.5 µM; in the data active means activity change below about -50%; inconclusive means mostly about -30% to -49%
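Secreted IL-1B measured by AlphaLISA bead assay after 16 h compound exposure of THP-1 cells; compounds (final up to 57.5 uM) added 1 h before LPS (250 ng/mL) and ATP (1.25 mM) stimulation; lower signal means less secretion.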
HT1080 IDH1KD tx – toxicity to HT-1080 IDH1 knockdown cells (counter line). 360,000 compounds, 2% hits. Potency, µM (series often up to 46.1 µM), most hits filed as cytotoxic. HT-1080 IDH1 knockdown viability, ATP luminescence, 48 h
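Assay cells: HT-1080 with IDH1 knockdown, 750 per well, RPMI/5% FBS. Exposure: 48 h at 37 °C following 2 h pre-incubation. Read: CellTiter-Glo luminescence; fitted concentration-response, curve class assigned.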
ELG1 DNA repair – ELG1-dependent DNA repair inhibition. HEK293T ELG1-luciferase reporter, luminescence, 16 h; DNA damage induced by 5-fluorouridine. AID 504467. Potency, µM (series often up to 46.1 µM), actives largely listed as inhibitors. 330,000 compounds, 2.3% hits; further: nearly all actives have a fitted effect of over 55% in size
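Cells (2,000 per well) received 5-fluorouridine plus test compound or DMSO and were incubated 16 hr at 37 °C, 5% CO2. Luciferase activity was read by luminescence 30 min after ONE-Glo addition; signal suppression marked inhibition of damage-induced ELG1 function.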
DT40 TDP1 no CPT – qHTS for Inhibitors of human tyrosyl-DNA phosphodiesterase 1 (TDP1): qHTS in cells in absence of CPT. DT40 Tdp1-/- hTDP1 cells, no CPT, ATP luminescence, 48 h. Potency, µM (highest dose often 46.2 µM), hits mostly inhibitors. 420,000 compounds, 15% hits. AID 686978, 2013; further: nearly all actives have a fitted effect of over 55% in size
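Compound effects on proliferation are scored in DT40 Tdp1-/-;hTDP1 cells in the absence of CPT. ATP levels (CellTiter-Glo luminescence) are recorded after a ≥48 hr, 37 °C incubation.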
HT1080-NT tox – kills 2HG-producing HT-1080-NT fibrosarcoma cells. HT-1080-NT fibrosarcoma viability, CellTiter-Glo ATP luminescence, 48 h. Potency, µM (doses to about 46.1 µM), hits mostly cytotoxic. 360,000 compounds, 1.6% hits. AID 686970;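 further: NT is the 2HG producing partner of a matched IDH1 knockdown line; nearly all actives have a fitted effect of over 55% in size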
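Compounds were tested in concentration-response format on HT-1080-NT cells for 48 hours at 37 degrees C. Cell viability came from CellTiter-Glo luminescence; curves were classified by r2, response magnitude and activity.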
Hits are given with their value; 0 = inactive; ? = inconclusive; - = no result shown; [ ] = dose if it differs, or a comment. Unless noted, the call rests on the fitted dose curve; in most records, active means well fitted curve in the direction sought with a large enough effect; inconclusive means small, poorly fitted or top-dose-only effect, or another doubt; inactive means no such curve, though single readings can be large; an effect the other way counts as inactive or inconclusive.

SMILES	TDP1 cell CPT	IL-1B inflam inh	HT1080 IDH1KD tx	ELG1 DNA repair	DT40 TDP1 no CPT	HT1080-NT tox
COc1ccc2c(c1OC)CN(C)CCc1cc3c(cc1C(O)C2)OCO3 (centres undefined)	?	0	0	0	?	0
O=C(Nc1cc(Cl)ccc1O)c1snnc1-c1ccccc1	13µM	-90.1	?	0	16.4µM	0
CCCNC(=O)C1(C)CCCN(Cc2ccc(C(F)(F)F)cc2)C1 (centres undefined)	21µM	0	0	-	?	?
CN(C(=O)CN1CCN(c2cnn(-c3ccccc3)c(=O)c2Cl)CC1)C1CCS(=O)(=O)C1 (centres undefined)	0	0	0	0	0	0
CCc1cccc(NS(=O)(=O)c2ccc3c(c2)NC(=O)CO3)c1	?	0	0	0	0	0
O=C(CSc1nc(-c2cccs2)cc(C(F)(F)F)n1)Nc1cc(OCC(F)(F)F)cc([N+](=O)[O-])c1	?	0	16µM	?	18µM	?
CC(=O)N1c2ccc(S(=O)(=O)NCCC(=O)Nc3cccc(Cl)c3)cc2CC1C (centres undefined)	0	0	0	0	0	0
COc1ccc(C2c3c(-c4ccccc4)n[nH]c3C(=O)N2c2ccc(C(=O)O)cc2)c(OC)c1 (centres undefined)	0	-	-	-	0	-
C[C@H]1CN([C@@H](C)CO)C(=O)Cc2cc(NC(=O)CCC(F)(F)F)ccc2O[C@H]1CN(C)Cc1ccc(C(F)(F)F)cc1	?	-69	?	?	?	?
O=Nc1c2cc(-c3ccccc3)[nH]nc-2c2ccccc12	21µM	0	?	?	21µM	0
CC(C)CCNC(=O)c1ccc2nc(CCc3ccccc3)oc2c1	0	-	-	-	0	-
Cc1cc(C)cc(N(C(=O)c2snc(C(N)=O)c2N)C(C(=O)NCC2CCCO2)c2cccs2)c1 (centres undefined)	23.1µM	?	0	0	25.9µM	0
COc1cc(OC)c(Cl)cc1N	?	0	0	0	16µM	0
COc1ccccc1N(CCC#N)C(=O)CSc1nnc2ccccn12	0	0	0	0	0	0
CCCCOc1ncnc2c1[nH]c1ccc(C)cc12	?	-	4.6µM	?	21µM	?
O=C(Cc1ccccc1)c1ccc(O)cc1O	0	0	0	-	0	0
CCCCCCCCCCCCN1[C@@H](CC(C)=O)c2cc(F)ccc2S1(=O)=O	?	0	0	-	?	0
CC(C)CNC(=O)c1cccc(NC(=O)COc2cccc([N+](=O)[O-])c2)c1	?	0	0	?	?	0
CCOc1ccc(S(=O)(=O)N(C(=O)c2ccco2)c2cc3sc(=O)oc3c3ccccc23)cc1	18µM	-95	0	?	?	?
Nc1cccc2c1C(=O)N(C(=O)c1ccco1)C2=O	0	0	0	0	0	?
COc1ccc(C(C(=O)NC(C)(C)C)N(Cc2cccnc2)C(=O)CCC(=O)Nc2cc(C)on2)cc1 (centres undefined)	0	0	0	0	0	0
C[C@H](CO)N1C[C@H](C)[C@@H](CN(C)Cc2ccncc2)Oc2ccc(NC(=O)CCCCCC(=O)Nc3ccccc3N)cc2C1=O	0	0	0	0	0	0
CCc1ccccc1NC(=O)Cn1nc(N2CCN(c3ccccc3OC)CC2)ccc1=O	?	-	-	-	13µM	-
O=C(Nc1ccccc1)C1=C(O)CC(c2ccc(Cl)cc2)N2CCN=C12 (centres undefined)	?	0	0	0	18µM	0
Cn1c(=O)c(C(=O)COC(=O)c2cc(C(F)(F)F)nc3ccccc23)c(N)n(Cc2ccccc2)c1=O	-	-	-	0	-	-
SMILES	TDP1 cell CPT	IL-1B inflam inh	HT1080 IDH1KD tx	ELG1 DNA repair	DT40 TDP1 no CPT	HT1080-NT tox
Oc1ccc(Cl)cc1-c1cc(-c2cccc(Br)c2)n[nH]1	16µM	0	0	?	18µM	0
CCOc1ccccc1CNC(=O)C1CCN(C(=O)N2CC(CC)Oc3ccc(C)cc32)CC1 (centres undefined)	13µM	-	-	-	18µM	-
COc1ccccc1C1CC(c2ccc(NS(C)(=O)=O)cc2)=NN1S(=O)(=O)c1ccccc1 (centres undefined)	0	?	0	0	0	0
COc1cc(-c2nc(C)cnc2C)cc2c1OCCN(C(=O)Cn1nc(-c3ccccc3)c3ccccc3c1=O)C2	0[9.04 µM]	-	-	-	0	-
Cc1cc(Br)ccc1NC(=O)CN(C)C(=O)c1cc([N+](=O)[O-])ccc1N1CCOCC1	0	-59.4	0	0	?	0
CCN(CC)CCCN(Cc1cc2cc3c(cc2[nH]c1=O)OCO3)C(=S)NC	0	0	0	0	0	0
Cc1ccccc1NC(=O)C1CC(=O)N(c2ccc3c4c(cccc24)CC3)C1 (centres undefined)	?	0	0	0	0	0
COc1cccc(-n2cnnc2SC(C)C(=O)NC2CCCC2)c1 (centres undefined)	0	0	0	0	0	0
COc1cc(C)c(C2NC(=O)c3ccccc3N2)cc1C (centres undefined)	2.6µM	0	?	-	2.1µM	5.8µM
O=C(OCc1ccccc1)N(CCCCN(CCCNCc1ccccc1)C(=O)OCc1ccccc1)CCCNCc1ccccc1	5.2µM	0	?	-	5.2µM	?
CC(C)C(c1nnnn1C(C)(C)C)N1CCN(c2cccc(Cl)c2)CC1 (centres undefined)	18.4µM	0	0	0	13µM	0
COc1ccc(OCCn2c(CCNC(=O)C3CCCCC3)nc3ccccc32)cc1	?	-	-	-	13µM	-
O=C(CCCc1ccccc1)NCCS(=O)(=O)N1CCN(c2ccccc2)CC1	?	0	0	-	?	0
Cc1cc(C)cc(NC(=O)CSc2nnc(CNC(=O)c3ccco3)n2C)c1	?	0	0	0	29µM	0
CCN(CC)C(=O)CSc1ncnc2c(-c3cccs3)nsc12	0	-60	0	?	?	0
CC1O[C@@H](O[C@H]2C(Oc3cc(O)c4c(=O)cc(-c5ccc(O)cc5)oc4c3)OC(CO)C(O)C2O)C(O)C(O)C1O (some centres undefined)	0	-	-	-	0	-
COc1cccc(C(=O)NCC(c2ccc(N(C)C)cc2)N2CCCC2)c1OC (centres undefined)	12µM	-	-	-	?	-
CCOC(=O)C1=C(C)N=C2SCCC(=O)N2C1c1ccc(OCc2ccccc2)cc1 (centres undefined)	0	-	-	-	?	-
CC1CCCCN1CC(=O)Nc1ccc2c(c1)OCO2 (centres undefined)	0	0	0	0	0	0
